Only some compounds are listed: those with a hit (about 1.1% of all), similar ones and a draw of the others.
CASP6 VEID inh = inhibitors of human caspase-6; P55212; inhibition, % at 12.5 µM; purified caspase-6, Z-VEID-R110 cleavage fluorescence; actives 0.53% (n = 350,000);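 active = mean inhibition across replicates at least about 35%, with every replicate also reaching that limit, limit read from the data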;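 also: 0% = median of neutral control wells and 100% = no fluorescence left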
Keap1 Nrf2 FP = disrupts human Keap1 binding to Nrf2 peptide; Q14145; Keap1 Kelch-Nrf2 peptide fluorescence polarization, 1536-well; inhibition, % at 9.4 µM; actives 0.15% (n = 340,000); AID 504523; in the data active = inhibition above about 12%;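 also: human Keap1 Kelch domain with fluorescein labeled Nrf2 9mer peptide probe; 0% = neutral control wells and 100% = peptide positive control; higher means more block of Keap1 binding to Nrf2 peptide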
Target sequence (Q14145 whole entry, looked up, the tested form may be a part): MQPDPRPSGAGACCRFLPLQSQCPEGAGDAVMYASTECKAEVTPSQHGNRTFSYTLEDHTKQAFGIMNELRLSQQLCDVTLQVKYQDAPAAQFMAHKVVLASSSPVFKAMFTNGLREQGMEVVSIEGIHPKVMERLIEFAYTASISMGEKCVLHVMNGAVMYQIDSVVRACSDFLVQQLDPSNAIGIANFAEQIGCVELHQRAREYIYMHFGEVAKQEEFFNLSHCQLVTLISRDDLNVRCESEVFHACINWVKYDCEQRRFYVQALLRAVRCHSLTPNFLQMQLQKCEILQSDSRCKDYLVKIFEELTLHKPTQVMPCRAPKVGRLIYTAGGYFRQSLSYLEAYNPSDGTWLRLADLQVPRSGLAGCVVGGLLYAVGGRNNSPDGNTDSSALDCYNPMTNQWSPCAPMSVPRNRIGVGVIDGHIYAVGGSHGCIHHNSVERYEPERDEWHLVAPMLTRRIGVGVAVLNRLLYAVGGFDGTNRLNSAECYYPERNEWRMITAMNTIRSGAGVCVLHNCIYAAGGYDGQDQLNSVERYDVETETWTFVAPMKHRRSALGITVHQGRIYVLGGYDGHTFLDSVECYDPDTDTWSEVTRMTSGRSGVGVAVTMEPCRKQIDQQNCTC
LANA DNA inh = KSHV C-LANA DNA binding inhibition. MBP-C-LANA/FAM-LBS DNA binding, fluorescence polarization. inhibition, % at 9 µM. actives 0.078% (n = 340,000);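 active = highest replicate inhibition at or above 60% at 9 µM, even if other replicates fall short; inactive = all replicates below 60% inhibition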;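 also: 0% = neutral control wells and 100% = 4 µM acridine orange control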
N-glyco inh = N-linked glycosylation inhibition | D54 ERlucT glycosylation luciferase reporter, 24 h; percent of 100 nM tunicamycin response | reporter increase, % at 12.5 µM | actives 0.23% (n = 360,000) | AID 588692;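 active = mean luciferase reporter signal, scaled so untreated is 0 and the glycosylation-blocking control 100, at or above a set limit in every replicate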;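 also: luciferase carries N-glycosylation sites so blocking glycosylation raises the light; 0% = median of neutral control wells and 100% = median of 100 nM tunicamycin wells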
HDAC3 inhib = human HDAC3 inhibition | O15379 | recombinant HDAC3, fluorogenic peptide/trypsin coupled, fluorescence | actives 0.15% (n = 320,000) | AID 2718 | inhibition, % at 8.3 µM; in the data active = inhibition above about 26%, passing the limit was not always enough
NSD2 inh = inhibitors of human histone methyltransferase NSD2; actives 0.54% (n = 310,000); inhibition, % at 12.5 µM; NSD2 peptide methylation, AlphaScreen, 120 min; AID 743445; O96028; in the data active = inhibition above about 50%
Alpha artifact = counter-screen for NSD2 inhibitors: AlphaScreen artifacts; shares compounds with NSD2 inh; AC35, µM (titrated, usually from 10 µM), for the others: at the highest dose activity change, negative = signal loss; actives 9.4% (n = 1,500); AID 1053174; AlphaScreen artifact counterscreen, preloaded methylated H4 peptide; call rule not given here
* = called active by the depositor; nt = no result given; + = active, no number.

SMILES	CASP6 VEID inh	Keap1 Nrf2 FP	LANA DNA inh	N-glyco inh	HDAC3 inhib	NSD2 inh	Alpha artifact
COC(=O)[C@H]1[C@H](CO)[C@H]2Cn3c(ccc(-c4ccccc4F)c3=O)[C@@H]1N2C(C)=O	3.6	nt	nt	nt	nt	nt	nt
O=C(Cc1ccccn1)N1CCCCN2[C@@H](CO)[C@@H](c3ccc(-c4ccc(F)cc4)cc3)[C@@H]2C1	2.6	nt	nt	nt	nt	nt	nt
O=C(c1cc2ccccc2oc1=O)N1CCC2(CC1)OCCO2	nt	0.3	1.6	2.1	-2.9	64.6*	-4.5%
CC=Cc1ccc2n(c1=O)C[C@@H]1[C@@H](CO)[C@H](C(=O)N(C)C)[C@H]2N1C (mixture of isomers)	1.0	nt	nt	nt	nt	nt	nt
Cn1c(=O)[nH]c2nncnc2c1=O	43.0*	0.3	-1.7	-7.9	-0.4	53.7*	-3.3%
COC(=O)C1=Nc2ccccc2/C1=C\c1c(O)n(-c2ccc(Br)cc2)c(=O)[nH]c1=O	16.0	-3.2	0.4	3.0	-0.4	60.6*	-0.2%
COC(=O)[C@H]1[C@H](CO)[C@H]2Cn3c(cccc3=O)[C@@H]1N2Cc1nccs1	-1.4	nt	nt	nt	nt	nt	nt
COc1cc(/C=C2/C(=O)NC(=O)N(c3ccccc3)C2=O)ccc1O	7.6	5.9	11.9	3.2	-7.2	6.9	nt
COC(=O)c1nc(-c2ccc3c(n2)C(=O)C(N)=C(OC)C3=O)c(N)c(-c2ccc(OC)c(OC)c2O)c1C	54.4*	-11.3	-1.2	5.7	2.5	55.5*	-1.7%
COc1ccc(N2C(=O)NC(=O)/C(=C\c3ccc([N+](=O)[O-])s3)C2=O)cc1	52.3*	-8.5	19.1	-0.6	6.8	51.4*	-1.8%
COc1ccc(OC(=O)N(C)C[C@@H]2OCc3ccccc3-c3c(n(C)c4ccccc34)C(=O)N([C@@H](C)CO)C[C@H]2C)cc1	4.0	nt	nt	nt	nt	nt	nt
CCCCNC(=O)c1c(N)n(Cc2ccc3c(c2)OCO3)c2nc3ccccc3nc12	-1.1	2.6	0.6	-0.6	-3.8	68.3*	-6.1%
CC(C)c1ccc(N2C(=O)NC(=O)/C(=C\C=C\c3ccco3)C2=O)cc1	30.1	nt	nt	nt	2.4	94.2*	-8.3%
Cc1cccc(N2C(=O)/C(=C/N3CCN(C(=O)c4ccco4)CC3)C(=O)NC2=S)c1	nt	-13.9	-3.4	0.1	-5.6	1.0	nt
O=C(Cc1ccccc1)N1CC2(C1)[C@@H](c1ccccc1)[C@@H](CO)N2Cc1cccc(F)c1	0.2	nt	nt	nt	nt	nt	nt
CCCCCSc1cc(OC)c(CCNC)cc1OC	nt	1.3	-1.7	1.2	nt	61.0*	-17.2%
Cc1cccc(NP(=O)(Oc2ccccc2F)Oc2ccccc2F)c1	0.3	1.8	1.5	-4.5	19.6	-2.3	nt
C=C(C)c1cccc(C(C)(C)NC(=O)NC2CN3CCC2CC3)c1 (stereo unspecified)	nt	-1.2	0.0	-0.3	-2.2	51.0*	0.2%
Fc1ccc(Cn2nnnc2C(c2ccc(Cl)cc2)N2CC=C(c3ccc(F)cc3)CC2)cc1 (stereo unspecified)	-0.6	-4.8	-1.0	-7.7	8.7	50.8*	-0.7%
COC(=O)[C@@H]1[C@@H](CO)[C@@H]2Cn3c(ccc(-c4ccccc4)c3=O)[C@H]1N2CC1CC1	-1.8	nt	nt	nt	nt	nt	nt
COc1cc(O)cc2c1C(=O)OC(C)CCCC(=O)CCC/C=C\2 (stereo unspecified)	2.8	-4.2	0.5	2.0	-4.6	54.4*	-1.5%
COc1ccc(C(O)(c2cncnc2)C2CC2)cc1 (stereo unspecified)	-0.2	nt	nt	nt	nt	nt	nt
Cc1cc(/C=C2\C(=O)NC(=O)N(c3cccc(F)c3)C2=O)c(C)n1-c1cc(C(=O)O)cc(C(=O)O)c1	29.0	-5.7	7.7	2.1	-1.1	81.1*	-9.4%
COC(=O)[C@H]1[C@H](CO)[C@H]2Cn3c(ccc(C4=CCCCC4)c3=O)[C@@H]1N2C(=O)Cc1ccccn1	-2.1	nt	nt	nt	nt	nt	nt
CC12CC[C@H]3[C@@H](CCC4(O)C[C@H](O)CCC34/C=N/NC(=O)c3ccc(O)cc3)C1(O)CCC2C1=CC(=O)OC1 (stereo partly specified)	-2.3	0.2	0.4	0.5	1.3	-1.5	nt
SMILES	CASP6 VEID inh	Keap1 Nrf2 FP	LANA DNA inh	N-glyco inh	HDAC3 inhib	NSD2 inh	Alpha artifact
CCCCCn1c(N)c(C(=O)NCc2cccs2)c2nc3ccccc3nc21	nt	nt	nt	nt	-5.3	82.8*	4.4%
CCCCn1c(N)c(C(=O)OCC2CCCO2)c2nc3ccccc3nc21 (stereo unspecified)	9.1	-3.0	-0.9	11.5	-117.7	82.9*	0.6%
COCCCn1c(N)c(C(=O)NCCC(C)C)c2nc3ccccc3nc21	nt	-10.7	-1.5	3.1	1.8	108.7*	5.2%
CCC(=O)N1[C@@H]2c3ccc(C4=CCCC4)c(=O)n3C[C@H]1[C@H](CO)[C@H]2C(=O)OC	3.1	nt	nt	nt	nt	nt	nt
CCn1nc(-c2cccs2)nc2c(=O)n(C)c(=O)nc1-2	nt	-2.3	1.1	-18.5	nt	nt	nt
O=[N+]([O-])c1ccc(N2CCCC2)c2ccncc12	3.4	-9.2	-2.2	15.0	4.4	70.5*	-3.6%
CCn1nc(/C=C/c2ccccc2)nc2c(=O)n(C)c(=O)nc1-2	nt	-18.4	4.9	-19.3	nt	+	-1.4%
COc1ccccc1N1C(=O)NC(=O)/C(=C/c2ccc([N+](=O)[O-])s2)C1=O	28.2	nt	nt	nt	2.4	27.5	nt
CC(C)N1C(=O)/C(=C/C=C/c2ccco2)C(=O)N(Cc2ccco2)C1=O	nt	-19.1	-2.5	30.3*	13.6	107.3*	8.46µM*
O=C1NC(=O)N(c2ccccc2)C(=O)/C1=C/c1ccoc1	nt	-31.6	-1.2	1.6	-2.6	50.7*	-5.9%
Cc1ccc(/C=C2/C(=O)NC(=O)N(CCc3ccc(F)cc3)C2=O)o1	nt	-8.3	1.1	3.5	3.1	nt	nt
COc1ccc(CC2c3cc(OC)c(OC)cc3CCN2C)cc1O (stereo unspecified)	5.4	-3.7	0.6	1.5	-4.3	nt	nt
COc1ccc(C#Cc2ccc([C@H]3[C@H]4CN(C(=O)Cc5ccncc5)CCCCN4[C@H]3CO)cc2)cc1	-0.2	nt	nt	nt	nt	nt	nt
O=[N+]([O-])c1ccc(NC2CCCC2)c2ccncc12	nt	-3.5	3.0	0.3	-0.2	8.7	nt
COc1ccc(CN2C(=O)NC(=O)/C(=C\c3ccco3)C2=O)cc1	82.0*	-9.5	30.2	2.0	-0.5	50.5*	-11.1%
O=C(Cc1cccnc1)N1CCCCN2[C@@H](CO)[C@H](c3ccc(C#CC4CC4)cc3)[C@@H]2C1	0.2	nt	nt	nt	nt	nt	nt
CCOc1cccc(N2C(=O)/C(=C/c3ccco3)C(=O)NC2=S)c1	86.5*	0.1	nt	0.4	1.3	122.8*	2.62µM*
O=C(Cc1ccccc1)N1CC2(C1)[C@H](c1ccccc1)[C@@H](CO)N2Cc1cccc(Cl)c1	-0.2	nt	nt	nt	nt	nt	nt
CCCCn1c(NC(=O)c2ccco2)c(C(=O)OCC)c2nc3ccccc3nc21	nt	-1.5	1.5	5.2	-25.5	174.9*	2.2%

Screening data: PubChem, Broad Institute
